Screening data: PubChem, National Center for Advancing Translational Sciences (NCATS)
Bst PK mod – modulators of Bacillus stearothermophilus pyruvate kinase | purified pyruvate kinase, luminescence ATP production; ribose 5-phosphate activator present at AC10 | actives 1.2% (n = 51,000) | Potency, µM; in the data active = potency below about 11 µM; inconclusive = mostly about 12 µM to 25 µM;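 the screen sought inhibitors and activators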;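 note: scaled between full activation by ribose 5 phosphate and full inhibition by luteolin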
Caspase-1 inhib – allosteric or competitive inhibitors of human caspase-1. P29466. Caspase-1 enzyme, Ac-WEHD-AFC fluorogenic rate. Potency, µM (titrated, usually from 57.5 µM), inactives show top-dose activity change, negative = inhibition, hits mostly inhibitors. actives 0.03% (n = 75,000);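 note: plate controls were vehicle for no effect and no substrate for full effect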
TSHR agonist – agonists of human thyroid stimulating hormone receptor. P16473. HEK293-CNG-TSHR cells (CNG channel as cAMP sensor), membrane potential dye, cAMP. Potency, µM (top dose mostly 57.1 µM), for the others: at the highest dose activation, hits mostly activators. actives 0.48% (n = 73,000); active = well fitted activation curve with a large enough effect in the main read-out, with a control signal flat, not every such curve was filed as active; inconclusive = small, poorly fitted or top-dose-only effect, or a change in a side signal; inactive = no such curve, though single readings can be large or run the other way; % of control where 0% means no effect;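 note: the control signal comes from parental cells without the receptor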
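cAMP rise detected as CNG-channel membrane depolarization by fluorescent dye (emission 590 nm), 30 min after compound, following 60 min dye loading containing 100 uM RO 20-1724 at room temperature. Cells: TSHR/CNG HEK 293, with parental CNG HEK 293 as control.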
GBA mod – alters purified human glucocerebrosidase activity; P04062; purified enzyme, resorufin glucoside fluorescence (screen aimed at inhibitors), 20 min; Potency, µM; actives 1.1% (n = 48,000); AID 360; in the data active = potency below about 15 µM; inconclusive = mostly about 16 µM to 33 µM;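 note: the screen sought inhibitors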
Target sequence (P04062 whole entry, looked up): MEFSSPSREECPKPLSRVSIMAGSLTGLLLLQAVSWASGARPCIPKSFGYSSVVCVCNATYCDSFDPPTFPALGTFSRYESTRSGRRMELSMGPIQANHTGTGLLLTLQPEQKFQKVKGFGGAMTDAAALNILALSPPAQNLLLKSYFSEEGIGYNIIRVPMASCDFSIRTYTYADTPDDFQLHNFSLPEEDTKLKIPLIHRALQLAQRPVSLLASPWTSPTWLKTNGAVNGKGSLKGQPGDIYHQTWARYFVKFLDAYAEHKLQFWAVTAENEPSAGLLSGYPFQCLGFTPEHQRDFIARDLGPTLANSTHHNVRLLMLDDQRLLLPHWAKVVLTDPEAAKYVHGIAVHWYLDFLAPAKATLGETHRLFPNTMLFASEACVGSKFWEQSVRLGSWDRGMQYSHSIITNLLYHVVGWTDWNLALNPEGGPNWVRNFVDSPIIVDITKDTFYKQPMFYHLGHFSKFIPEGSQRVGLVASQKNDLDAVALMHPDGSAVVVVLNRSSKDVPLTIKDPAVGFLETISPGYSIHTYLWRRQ
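Compounds titrated against 0.2 nM normal enzyme, 30 uM resorufin beta-D-glucopyranoside substrate, citrate/phosphate buffer with taurocholate and tween-20, pH 5.9. Reaction ran 20 min at room temperature; fluorescence (Ex 548/Em 600) gave AC50.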
Caspase-7 inhib – allosteric or competitive inhibitors of human caspase-7. P55210. recombinant caspase-7, Ac-DEVD-AFC fluorescence rate. Potency, µM (doses to about 57.5 µM), for the others: top-dose activity change, negative = inhibition, most hits filed as inhibitors. actives 0.02% (n = 75,000); active = well fitted inhibition curve with a large enough effect in the main read-out, with a control signal flat, not every such curve was filed as active; inconclusive = small, poorly fitted or top-dose-only effect, or a change in a side signal; note: % of control where 0% means no effect
HEK293 cAMP ctrl – raises cAMP in parental HEK293 cells, TSHR agonist counter-screen; parental HEK293 CNG cAMP sensor, membrane potential fluorescence; Potency, µM (titrated, usually from 57.1 µM), inactives show at the highest dose activation, actives largely listed as activators; actives 2.5% (n = 73,000); AID 938; note: % of control where 0% means no effect; nearly all actives have a fitted effect of over 55% in size
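Counterscreen for endogenous-receptor signalling: CNG-channel HEK 293 cells report cAMP rise by membrane depolarization. After 60 min dye equilibration with 100 uM RO 20-1724, compounds incubated 30 min before bottom-read fluorescence at 590 nm.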
* = called active by the depositor; i = inactive; ? = inconclusive; nt = no result given; [ ] = dose if it differs, or a comment. Most compounds without a hit are left out; they make up all but 4% or so of the library. Unless noted, calls come from the whole dose curve; as a rule, active = well fitted curve in the direction sought with a large enough effect; inconclusive = small, poorly fitted or top-dose-only effect, or another doubt; inactive = no such curve, though single readings can be large; an effect the other way counts as inactive or inconclusive. Potency is the fitted concentration of half-maximal effect.

SMILES | Bst PK mod | Caspase-1 inhib | TSHR agonist | GBA mod | Caspase-7 inhib | HEK293 cAMP ctrl
Cc1cc(C)c(/C=C2/C(=O)Nc3ccccc32)[nH]1 | nt | -4% | ? | nt | 1% | 1.6µM*
Cc1nc(NCc2ccccc2)c2nc(-c3ccccc3)n(CCN3CCCCC3)c2n1 | nt | -2% | ? | nt | -2% | ?
Cc1cccc(OCC(=O)Nc2ccccc2N2CCN(C(=O)C(C)C)CC2)c1C | >57 | 0% | ? | >77 | -1% | 1.6µM*
CC(C)(C)c1c2c(c(C(C)(C)C)c3c1OCN(Cc1ccccc1)C3)OCN(Cc1ccccc1)C2 | nt | 2%[11.5 µM] | 7%[11.4 µM] | nt | -7%[11.5 µM] | -7%[11.4 µM]
CCN(CC)S(=O)(=O)c1ccc(NC(=O)c2cccc3c2C(=O)N(CCOC)C3)cc1 | >57 | 1% | 11% | >77 | -2% | 9%
COc1cccc(-n2nnc3c(=O)n(Cc4ccccc4Cl)cnc32)c1 | 6.9* | -1% | ? | >77 | 0% | ?
COc1ccc(C(C)=O)cc1CSc1nc2ccccc2o1 | >57 | 1% | ? | >77 | 0% | 25µM*
O=c1cc(CSc2ccc(Cl)cc2)nc2nc[nH]n12 | nt | 0% | ? | >77 | -3% | 10µM*
COCC(=O)N1CCC2(CC1)CN(c1ccccn1)C2 | nt | -3% | ? | nt | 1% | 16µM*
CCn1c(SCC(=O)N2CCN(c3ccc(F)cc3)CC2)nc2ccccc2c1=O | >57 | 1% | ? | >77 | -1% | ?
COC(=O)c1c(C)[nH]c(C(=O)COC(=O)Cc2ccc3c(c2)OCCO3)c1C | >57 | -2% | ? | 15* | -4% | ?
O=C(O)CCc1ccc(-c2ccccc2)[nH]1 | nt | -7%[11.5 µM] | 2%[11.4 µM] | nt | -9%[11.5 µM] | 11%[11.4 µM]
N#CCCn1c(=O)c(-c2ccc(Cl)cc2)nc2cnc(Nc3ccccc3)nc21 | nt | nt | -12% | nt | ? | 6%
O=C(c1cc(-c2ccc3c(c2)OCO3)on1)N1CCN(c2ccc(F)cc2)CC1 | >57 | -1% | ? | >77 | 0% | 32µM*
CCOC(=O)c1c(C)nc2c3ccccc3ccn12 | 6.9* | 1% | 17% | >77 | 0% | 23%
Clc1cccc(Cl)c1Cn1cnc(=NCc2ccco2)c2[nH]cnc21 | 2.2* | 0% | 18% | nt | -1% | 22%
Cc1ccc(-n2c(C)cc(C(=O)CSc3nncs3)c2C)cc1 | i | -6% | ? | >77 | -8% | 25µM*
COc1cccc(-n2nnc3c(=O)n(Cc4ccc(Br)cc4)cnc32)c1 | >57 | -3% | ? | >77 | -2% | ?
Cc1ccc2c(c1)c1ncnc(N3CCOCC3)c1n2C | nt | -3% | 18% | ? | -8% | 16%
O=C(NCCCCN1CCCC1)c1ccc(Cc2nc3ccccc3[nH]2)cc1 | nt | -1% | -4% | nt | 0% | 11%
CC(C)CN1CC2(CCN(C(=O)c3ccco3)CC2)C1 | nt | -4% | ? | nt | -1% | 20µM*
C[C@@H]1CC[C@H]2C(=O)O[C@H](CN=[N+]=[N-])CN2[C@@H]1c1ccc(Br)cc1 | nt | 3%[11.5 µM] | ? | nt | 2%[11.5 µM] | ?
O=C(Nc1cccc2c1CCCC2)C1CCN(c2nnnn2-c2ccccc2)CC1 | >57 | -5% | ? | >77 | -1% | ?
CC(=O)[C@H]([C@@H](c1ccccc1)N1CCOCC1)N1CCOCC1 | nt | -3%[11.5 µM] | 4%[11.4 µM] | nt | 1%[11.5 µM] | 12%[11.4 µM]
NNC(=O)c1ccc[n+](CCc2ccccc2)c1 | nt | -4%[11.5 µM] | -1%[11.4 µM] | nt | 2%[11.5 µM] | -7%[11.4 µM]
SMILES | Bst PK mod | Caspase-1 inhib | TSHR agonist | GBA mod | Caspase-7 inhib | HEK293 cAMP ctrl
O=C(c1oc2ccccc2c1CSCc1ccccc1)N1CCN(c2ncccn2)CC1 | >57 | -8% | ? | >77 | -7% | 10µM*
IC(I)I | nt | -1% | -9% | nt | -1% | 5%
CCN(c1cccc(C)c1)S(=O)(=O)c1ccc(O)c(C(=O)O)c1 | nt | -2% | 3% | nt | -2% | -2%
COC(=O)c1[nH]c2ccc(C)cc2c1NC(=O)CN1CCCc2ccccc21 | 9.1* | -5% | 1% | >77 | -5% | 28%
COc1ccc(NC(=O)N2CC3(CCN(C(=O)c4c(C)noc4C)CC3)C2)cc1 | nt | 0% | ? | nt | 0% | 13µM*
NC(N)=N[C@H](CCC(=O)O)C(=O)O | nt | -1% | -33% | nt | 0% | 5%
COc1ccc2cc3cc(C(=O)NCCN4CCc5ccccc5C4)oc3nc2c1 | 0.76* | -12% | 25% | >77 | -7% | 24%
O=C(c1cccc(F)c1)N1C2C=CC(C2)C1(C(F)(F)F)C(F)(F)F (stereo unspecified) | >57 | 0% | 25µM* | >77 | -1% | 23%
c1ccc(CC2CCN(C(c3cccs3)c3nnnn3C3CCCC3)CC2)cc1 (stereo unspecified) | >57 | -3% | ? | nt | -1% | ?
Cc1ccnc(NC(=O)C2CCN(S(=O)(=O)c3cccc4nsnc34)CC2)c1 | i | -3% | -6% | >77 | 1% | -3%
COC(=O)N1CCC2(CCN(C(=O)Nc3ccc(OC)cc3)CC2)CC1 | nt | 0% | ? | nt | 0% | 16µM*
Cc1ccc(NC(=O)CSc2nnc(-c3ccccc3Br)o2)cc1C | >57 | -1% | 20% | >77 | -1% | 15%
O=C1CN(Cc2ccccc2)C(=NCc2ccco2)S1 | >57 | -2% | -7% | >77 | -3% | -9%
O=C1c2ccccc2C(Cc2ccnc(F)c2)(Cc2ccnc(F)c2)c2ccccc21 | nt | -1% | ? | nt | 1% | 0.25µM*
COc1ccc(-n2nc(C(=O)Nc3ccc4c(c3)OCO4)c3ccccc3c2=O)cc1 | >57 | 0% | ? | >77 | -3% | 16µM*
CC(C)(C)n1ncc2c(=O)n(CC(=O)OCc3ccccc3)cnc21 | 0.54* | -1% | 20% | >77 | -1% | 19%
Cc1ccc(C2=C(Cl)C(=O)C(c3ccc(C)cc3)=C(Cl)C2=O)cc1 | nt | 4%[11.5 µM] | 2%[11.4 µM] | nt | -2%[11.5 µM] | 3%[11.4 µM]
S=c1nc(-c2ccccc2)n(Cc2ccco2)c2c1CCCC2 | nt | -3% | 5µM* | nt | -2% | 43%
CC(C)(C)c1ccc(C(=O)Nc2cnccn2)cc1 | 5.6* | 0% | 6% | >77 | 1% | 2%
CCCOc1ccc(-c2nc(C#N)c(N3CCN(C)CC3)o2)cc1 | 7.3* | -2% | 20% | nt | -3% | 24%
CCCCc1c2ccccc2nc2[nH]c3ccccc3c12 | nt | 3% | ? | nt | -6% | 13µM*
